Results filed as inconclusive are left out. Unmarked numbers belong to inactive results. The source made the active and inactive calls. Unless noted, the call rests on the fitted dose curve; in most records, active means well fitted cell-killing curve with a large enough effect in the repeat runs; inconclusive means weak or mixed curves, or effect the other way; inactive means flat fitted curve, though single readings scatter.
Further: nearly all actives have a fitted effect of over 35% in size.
On the % scale 0 is the no-effect control and ±100 the full control effect.

In the first test the target is Retinoic acid receptor RXR-alpha (Homo sapiens) (UniProt P19793). Put plainly: qHTS assay to identify small molecule agonists of the RXR signaling pathway (AID 1159527; calls by dose curve; further: potency means the concentration at half of the fitted maximal effect). Particulars: HEK293T RXRa-UAS-bla, beta-lactamase ratio, 16 h; series mostly up to 76.8 µM; activation: at the top concentration. In short, it runs like this: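 GeneBLAzer RXR-alpha-UAS-bla HEK 293T cells in 2% charcoal-stripped FBS medium were exposed to compounds for 16 hr at 37 C in agonist mode. Beta-lactamase reporter read as 460/530 nm FRET ratio after 2 hr substrate loading.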
Retinoic acid receptor RXR-alpha (Homo sapiens), sequence (P19793 whole entry, looked up): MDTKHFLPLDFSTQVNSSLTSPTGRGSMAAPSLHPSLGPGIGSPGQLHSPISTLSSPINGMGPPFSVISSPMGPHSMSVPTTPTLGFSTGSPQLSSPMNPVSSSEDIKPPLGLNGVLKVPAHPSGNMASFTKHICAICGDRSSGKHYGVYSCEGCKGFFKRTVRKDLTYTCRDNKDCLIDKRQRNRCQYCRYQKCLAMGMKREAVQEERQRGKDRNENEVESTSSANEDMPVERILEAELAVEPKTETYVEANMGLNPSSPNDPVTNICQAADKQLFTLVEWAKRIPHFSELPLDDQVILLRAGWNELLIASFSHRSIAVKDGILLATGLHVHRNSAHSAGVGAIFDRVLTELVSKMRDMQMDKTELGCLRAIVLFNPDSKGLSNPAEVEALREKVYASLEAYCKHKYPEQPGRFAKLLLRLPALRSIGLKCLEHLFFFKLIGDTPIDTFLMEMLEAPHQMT
For orientation: qHTS replaces the single test concentration by a dilution series.
For the compound `O=[N+]([O-])c1ccc(F)c([N+](=O)[O-])c1`, the “activation” value was -11%.

Regarding `Clc1cccc(SC2CCNCC2)n1`, the “activation” value is 9.67% [at 35.3 µM].

As to `C=CC(C)=O`, the “activation” value is 11.4%.

Consider `CC(=O)[C@H]1CC[C@H]2[C@@H]3CC[C@H]4C[C@](C)(O)CC[C@]4(C)[C@H]3CC[C@]12C`, for which the “activation” value is -8.67% [at 35.3 µM].

As to `CCCCN(N=O)C(=N)N[N+](=O)[O-]`, the “activation” value was -13%.

Turning to `O=[N+]([O-])c1cc(C(F)(F)F)cc([N+](=O)[O-])c1Cl`, the “activation” value was -5.31%.

Turning to `ClCCCCBr`, the “activation” value is 1.42%.

Take `C=CC(=O)NCNC(=O)C=C`: the Potency was 4.35 µM (active).

As for `O=S(=O)(O)C(F)(F)C(F)(F)C(F)(F)C(F)(F)F`, the Potency is 6.54 µM (active).

In the case of `ClCC(Br)CBr` (stereo not drawn), the “activation” value was -3.74%.

In the case of `CC(Cl)C(C)Cl` (stereo not drawn), the “activation” value is -2.5%.

With `ClC=C(Cl)Cl`, the “activation” value is 2.04%.

For the compound `c1ccc(C2CC2)c(OCC2=NCCN2)c1`, the “activation” value is 4.1% [at 35.3 µM].

`CNC(C)Cc1ccccc1OC` (stereo not drawn): the “activation” value is 6.18% [at 35.3 µM].

Take `NC(=O)C(Cl)(Cl)Cl`: the “activation” value was 5%.

`Clc1cc(C(Cl)(Cl)Cl)cnc1Cl`: the “activation” value was -6.76%.

For the compound `O=C(O)C(F)(F)C(F)(F)C(F)(F)C(F)(F)C(F)(F)C(F)(F)C(F)(F)C(F)(F)C(F)(F)F`, the “activation” value is 11.5%.

In the case of `Nc1nc(N)nc(N)n1`, the “activation” value is 5.91%.

Regarding `COc1cc(Cl)c(OC)cc1Cl`, the “activation” value was 10.9%.

On to `CC(C)=CCOc1c2occc2cc2ccc(=O)oc12`, for which the “activation” value is -2.5% [at 35.3 µM].

Regarding `C=CCN1CC[C@]23c4c5ccc(O)c4O[C@H]2C(=O)CC[C@@]3(O)[C@H]1C5`, the “activation” value is 9.25% [at 35.3 µM].

For `N#Cc1ccc(Cl)cc1`, the “activation” value was 5.23%.

As to `CCC(Cl)CCl` (stereo not drawn), the “activation” value is 1.44%.

Take `Cc1cc(=O)[nH]o1`: the “activation” value is 9.37%.

Regarding `O=C(C(Cl)(Cl)Cl)C(Cl)(Cl)Cl`, the “activation” value was 7.93%.

With `C=CCC1([C@H](C)CCC)C(=O)NC(=O)NC1=O`, the “activation” value is 6.02%.

Regarding `CC1CC(CC2CCC(N)C(C)C2)CCC1N` (stereo not drawn), the “activation” value is -7.58%.

On to `CCCCCCCCCCOC(=O)c1ccccc1C(=O)OCCCCCCCCCC`, for which the “activation” value was 10.6%.

With `Sc1ccccc1Cl`, the “activation” value was -2.08% [at 35.3 µM].

`CC1(C)[C@H](C=C(Cl)Cl)[C@@H]1C(=O)O[C@@H](C#N)c1cccc(Oc2ccccc2)c1`: the “activation” value was -18.2%.

Consider `Brc1ccccc1`, for which the “activation” value is 9.33%.

For `CCN(C)N=O`, the “activation” value is 0.182%.

For the compound `CC(c1ccc(O)cc1)(c1ccc(O)cc1)c1ccc(O)cc1`, the “activation” value is 16.2%.

Tested on in another test: not listed separately
The experiment in a line: qHTS assay to identify small molecule antagonists of the retinoid acid receptor (RAR) signaling pathway - cell viability counter screen (AID 1159551). The settings on record: C3RL4 cells viability, ATP luminescence (CellTiter-Glo), 6 h; series mostly up to 92.4 µM; activity change, negative = cytotoxicity: at the top concentration. In short, it runs like this: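 Cells (C3RL4) are plated, incubated overnight, dosed with compound in DMSO, then given retinol at 1 uM final. After 6 h at 37 C, CellTiter-Glo is added and luminescence read following 30 min at room temperature.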
As for `O=[N+]([O-])c1ccc(F)c([N+](=O)[O-])c1`, the “activity change, negative = cytotoxicity” value is -4.89%.

On to `Clc1cccc(SC2CCNCC2)n1`, for which the “activity change, negative = cytotoxicity” value is 5.07% [at 42.5 µM].

On to `C=CC(C)=O`, for which the “activity change, negative = cytotoxicity” value was 0.965%.

On to `CC(=O)[C@H]1CC[C@H]2[C@@H]3CC[C@H]4C[C@](C)(O)CC[C@]4(C)[C@H]3CC[C@]12C`, for which the “activity change, negative = cytotoxicity” value is 0.348% [at 42.5 µM].

As to `CCCCN(N=O)C(=N)N[N+](=O)[O-]`, the “activity change, negative = cytotoxicity” value was -6.9%.

For the compound `O=[N+]([O-])c1cc(C(F)(F)F)cc([N+](=O)[O-])c1Cl`, the “activity change, negative = cytotoxicity” value was 0.164%.

Take `ClCCCCBr`: the “activity change, negative = cytotoxicity” value was 0.855%.

With `O=C1C(=O)c2cccc3cccc1c23`, the “activity change, negative = cytotoxicity” value is -3.03%.

For the compound `C=CC(=O)NCNC(=O)C=C`, the “activity change, negative = cytotoxicity” value was 5.33%.

Turning to `O=S(=O)(O)C(F)(F)C(F)(F)C(F)(F)C(F)(F)F`, the “activity change, negative = cytotoxicity” value was 2.46%.

For the compound `ClCC(Br)CBr` (stereo not drawn), the “activity change, negative = cytotoxicity” value is 2.23%.

In the case of `CC(Cl)C(C)Cl` (stereo not drawn), the “activity change, negative = cytotoxicity” value is -0.47%.

`ClC=C(Cl)Cl`: the “activity change, negative = cytotoxicity” value is 4.5%.

As to `c1ccc(C2CC2)c(OCC2=NCCN2)c1`, the “activity change, negative = cytotoxicity” value was 0.991% [at 42.5 µM].

`CNC(C)Cc1ccccc1OC` (stereo not drawn): the “activity change, negative = cytotoxicity” value is -0.875% [at 42.5 µM].

With `NC(=O)C(Cl)(Cl)Cl`, the “activity change, negative = cytotoxicity” value was 1.87%.

`Clc1cc(C(Cl)(Cl)Cl)cnc1Cl`: the “activity change, negative = cytotoxicity” value is 0.734%.

With `O=C(O)C(F)(F)C(F)(F)C(F)(F)C(F)(F)C(F)(F)C(F)(F)C(F)(F)C(F)(F)C(F)(F)F`, the “activity change, negative = cytotoxicity” value is 1.96%.

For `Nc1nc(N)nc(N)n1`, the “activity change, negative = cytotoxicity” value is 2.79%.

As to `COc1cc(Cl)c(OC)cc1Cl`, the “activity change, negative = cytotoxicity” value is 2.15%.

As to `CC(C)=CCOc1c2occc2cc2ccc(=O)oc12`, the “activity change, negative = cytotoxicity” value is -0.176% [at 42.5 µM].

As to `C=CCN1CC[C@]23c4c5ccc(O)c4O[C@H]2C(=O)CC[C@@]3(O)[C@H]1C5`, the “activity change, negative = cytotoxicity” value is 2.08% [at 42.5 µM].

In the case of `N#Cc1ccc(Cl)cc1`, the “activity change, negative = cytotoxicity” value is -0.0128%.

In the case of `CCC(Cl)CCl` (stereo not drawn), the “activity change, negative = cytotoxicity” value was 4.33%.

Turning to `Cc1cc(=O)[nH]o1`, the “activity change, negative = cytotoxicity” value was 3.59%.

For the compound `O=C(C(Cl)(Cl)Cl)C(Cl)(Cl)Cl`, the “activity change, negative = cytotoxicity” value is 1.53%.

For `C=CCC1([C@H](C)CCC)C(=O)NC(=O)NC1=O`, the “activity change, negative = cytotoxicity” value is 0.234%.

In the case of `CC1CC(CC2CCC(N)C(C)C2)CCC1N` (stereo not drawn), the “activity change, negative = cytotoxicity” value was -3.08%.

As to `CCCCCCCCCCOC(=O)c1ccccc1C(=O)OCCCCCCCCCC`, the “activity change, negative = cytotoxicity” value is 2.5%.

In the case of `Sc1ccccc1Cl`, the “activity change, negative = cytotoxicity” value was -1.46% [at 42.5 µM].

Turning to `CC1(C)[C@H](C=C(Cl)Cl)[C@@H]1C(=O)O[C@@H](C#N)c1cccc(Oc2ccccc2)c1`, the “activity change, negative = cytotoxicity” value was -0.605%.

Consider `Brc1ccccc1`, for which the “activity change, negative = cytotoxicity” value is -1.74%.

As to `CCN(C)N=O`, the “activity change, negative = cytotoxicity” value is 0.27%.

Consider `Clc1ccc(C2(Cn3cncn3)CC(Br)CO2)c(Cl)c1` (stereo not drawn), for which the “activity change, negative = cytotoxicity” value is -1.47%.

With `CC(c1ccc(O)cc1)(c1ccc(O)cc1)c1ccc(O)cc1`, the “activity change, negative = cytotoxicity” value is -0.443%.

The record behind these values is PubChem BioAssay (Tox21).
